PubChem BioAssay AID2796 (The Scripps Research Institute Molecular Screening Center, 2010)
Among all 320,000 compounds or so, about 8,000 (2.5%) were called active. The sample holds actives, similar compounds and a random draw of the others, so the mix is not that of the screen. Values without a mark were called inactive. No stated cut-off is given here; in the data, active means activation above about 47%; inactive means the rest.

Molecular target: Aryl hydrocarbon receptor (Homo sapiens) (UniProt P35869)
Sequence (P35869 whole entry, looked up): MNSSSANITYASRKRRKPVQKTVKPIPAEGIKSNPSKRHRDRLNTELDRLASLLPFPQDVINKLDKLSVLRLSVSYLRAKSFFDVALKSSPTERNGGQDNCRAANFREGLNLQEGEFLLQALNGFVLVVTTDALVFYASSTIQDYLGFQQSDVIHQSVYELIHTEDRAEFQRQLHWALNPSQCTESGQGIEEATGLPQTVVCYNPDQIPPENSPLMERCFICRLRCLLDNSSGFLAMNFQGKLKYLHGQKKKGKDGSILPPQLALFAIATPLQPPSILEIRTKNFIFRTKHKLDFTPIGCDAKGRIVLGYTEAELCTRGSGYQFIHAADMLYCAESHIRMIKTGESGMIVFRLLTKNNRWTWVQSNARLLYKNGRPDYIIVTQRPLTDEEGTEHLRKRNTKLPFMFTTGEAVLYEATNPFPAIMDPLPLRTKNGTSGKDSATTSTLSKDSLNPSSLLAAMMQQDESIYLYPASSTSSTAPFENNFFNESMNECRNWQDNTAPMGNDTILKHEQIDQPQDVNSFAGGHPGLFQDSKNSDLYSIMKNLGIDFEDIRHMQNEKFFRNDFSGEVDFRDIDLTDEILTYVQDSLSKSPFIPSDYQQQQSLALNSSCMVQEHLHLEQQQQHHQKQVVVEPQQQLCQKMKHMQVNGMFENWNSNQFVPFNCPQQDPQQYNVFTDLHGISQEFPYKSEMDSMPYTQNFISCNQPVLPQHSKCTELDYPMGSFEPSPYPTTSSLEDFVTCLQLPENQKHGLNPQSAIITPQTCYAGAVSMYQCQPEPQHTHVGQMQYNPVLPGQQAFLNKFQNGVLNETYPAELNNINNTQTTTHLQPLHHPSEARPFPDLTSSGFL
Experiment: AHR activators, primary screen, cell-based, luminescence, luciferase reporter, human (AID 2796);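 further: 0% = vehicle wells and 100% = reference agonist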
Conditions: AHR-responsive luciferase reporter cells, at 5 µM, stronger effect = higher value

Row | SMILES | activation
1 | Cc1ccc(NC(=O)NNC(=O)c2sccc2-n2cccc2)cc1 | 85.8% (active)
2 | C=CCNC(=O)CSc1nc2sc(C)c(C)c2c(=O)[nH]1 | 107% (active)
3 | CCc1ccccc1NC(=O)c1ccc2snnc2c1 | 0.7%
4 | COc1ccc(CCNc2cc(C)nc3c(-c4ccc(Cl)cc4)c(C)nn23)cc1OC | 31.2%
5 | COc1cc(C(=O)Nc2nccs2)cc(OC)c1OC | 51.3% (active)
6 | C/C(=N\Nc1ncc(Cl)cc1Cl)c1ccc(S(=O)(=O)NCc2ccco2)cc1 | 29.9%
7 | COc1ccc(-c2sc3ccc(OC)cc3c2C#Cc2ccccn2)cc1 | 70.4% (active)
8 | O=C(Cc1cccs1)Nc1ccc([N+](=O)[O-])cc1 | 0.97%
9 | NC(=O)c1c(NC(=O)CSc2nnc(-c3ccco3)n2N)sc2c1CCCC2 | 19.8%
10 | O=C(CCc1ccc(S(=O)(=O)N2CCOCC2)cc1)OCC(=O)c1ccc(Br)cc1 | 2.27%
11 | O=C(OCC(=O)N1CCCCC1)c1ccc(OC(F)(F)F)cc1 | 0.31%
12 | C=CCn1c(=NC(=O)c2ccc(S(=O)(=O)N3CCCC3)cc2)sc2cc(NC(C)=O)ccc21 | 1.47%
13 | COc1cccc(N(Cc2nnc3n2CCCCC3)C(=O)Nc2ccccc2F)c1 | 8.31%
14 | COc1ccccc1Nc1ncnc2c1oc1ccccc12 | 86.1% (active)
15 | O=C(NCCc1ccccn1)c1nc(Cn2cc([N+](=O)[O-])cn2)no1 | 0.9%
16 | CCCc1c(C(=O)O)cnn1-c1ccc(Cl)cc1 | -2.51%
17 | COc1cccc(OC)c1C(=O)Nc1sc2c(c1C(N)=O)CCCC2 | 49.1% (active)
18 | CCOC(=O)c1ccc(NC(=O)c2cc(=O)[nH]c3ccccc23)cc1 | -0.98%
19 | CC(C)c1ccc(NC(=S)NC2CC3C=CC2C3)cc1 (centres undefined) | 7.48%
20 | Cc1cccc(N2CCN(C(=O)/C=C/c3ccco3)CC2)c1C | 2.32%
21 | COc1ccc(CC(=O)Nc2nc(-c3ccc(F)c(F)c3)cs2)cc1OC | -6.95%
22 | Cn1c(N)c(C(=O)COC(=O)c2ccc3ccccc3c2)c(=O)n(C)c1=O | -1.74%

Row | SMILES | activation
23 | Clc1ccc(CSc2nnc([C@@H]3CCCN3)o2)cc1 | 0.21%
24 | CCN(CC(=O)NC1CCS(=O)(=O)C1)c1nc(-c2cccnc2)nc2ccccc12 (centres undefined) | 1.86%
25 | CCCCC(CC)CNCc1cccn1CCN1CCOCC1 (centres undefined) | 1.27%
26 | Cc1ccc(N2C(=O)N3[C@@H]4c5ccccc5OC[C@@H]4[C@@H](c4ccccc4)[C@@]3(C)C2=O)cc1 | 0.11%
27 | COc1cc(OC)cc(-c2nc3ccccc3c(=O)n2NC(=O)c2cccnc2Cl)c1 | 4.93%
28 | CCn1c(=O)c([N+](=O)[O-])c(NCc2ccc3c(c2)OCO3)c2ccccc21 | 47.1% (active)
29 | CCOC(=O)C1(Cc2ccccc2C)CCCN(C(=O)c2ccc(COC)o2)C1 (centres undefined) | 20.8%
30 | Cn1cccc1C(=O)NC(=O)COC(=O)Cc1coc2ccc3ccccc3c12 | 16.2%
31 | Cc1cc(C)c(C#N)c(Nc2cccc(Br)c2)n1 | 19.3%
32 | C=CCn1cc(C(=O)NCc2ccc(Cl)cc2)c(=O)c2cc(S(=O)(=O)N(CC)CC)ccc21 | 11.3%
33 | O=C(NNc1cc(Cl)cc(Cl)c1)c1c(F)cccc1Cl | 10.2%
34 | c1ccc(-c2nccc(-c3ccc(-n4cnc5ccccc54)cc3)n2)nc1 | -6.06%
35 | CCOc1ccc(N(CC(=O)NCCc2ccc(F)cc2)S(=O)(=O)c2ccccc2)cc1 | 0.85%
36 | CC(=O)N[C@@H](C)C(=O)N1CCC(n2nccc2NC(=O)CCCc2ccccc2)CC1 | 1.83%
37 | COc1ccc(C(=O)N/N=C(\C)CC(=O)Nc2ccc(Cl)cn2)cc1 | 13.8%
38 | Cc1ccc(S(=O)(=O)NC(C)C(=O)NCc2ccc(Cl)cc2)cc1 (centres undefined) | 0.98%
39 | CCN(c1ccccc1)S(=O)(=O)c1ccc(C(=O)Nc2nccs2)cc1 | 3.71%
40 | O=C(NC1CC1)C(Cc1ccccc1)NS(=O)(=O)c1ccccc1F (centres undefined) | 3.6%
41 | O=C(N/N=C\c1cccc(Br)c1)c1ccccc1-n1cccc1 | 64.9% (active)
42 | CCOc1ccc(CN2CCN(CCCc3ccccc3)C(CCO)C2)cc1 (centres undefined) | 0.01%
43 | O=c1[nH]c(N2CCOCC2)nc2ccccc12 | 2.44%
44 | Cc1cccc(C(C)C)c1NC(=O)COC(=O)C1CC(=O)N(Cc2ccccc2)C1 (centres undefined) | 3.03%

Row | SMILES | activation
45 | Cc1ccccc1Nc1nnc(SCC(=O)c2cc3ccccc3o2)s1 | 26.2%
46 | Clc1cccc(Cl)c1Cn1nnc(-c2cccs2)n1 | 64.8% (active)
47 | COc1ccccc1NC(=O)Nc1nnc(Cc2ccc(F)cc2)s1 | 59.8% (active)
48 | CC(OC(=O)c1c(F)cccc1F)C(=O)NCCC1=CCCCC1 (centres undefined) | 1.47%
49 | COc1ccccc1C(=O)NCCC(=O)NN1C(=O)NC2(CCCCC2)C1=O | -0.92%
50 | c1ccc(Nc2nc(-c3ccncc3)cs2)nc1 | 79% (active)
51 | CN(Cc1cccc2ncccc12)C(=O)CC1C(=O)NCCN1Cc1ccc(F)cc1 (centres undefined) | -0.17%
52 | COC(=O)C1=C(C)N(C(C)c2ccccc2)C(=O)/C1=C\c1ccco1 (centres undefined) | 1.2%
53 | COc1ccc(C2CC(c3cccs3)=NN2c2ccccc2)cc1 (centres undefined) | 3.12%
54 | CCOC(=O)C1CCN(C(=O)C2CCCN(S(=O)(=O)c3ccc(OC)c(Cl)c3)C2)CC1 (centres undefined) | 1.31%
55 | Cc1ccc2[nH]c(=O)c(CN(CCCN(C)C)C(=O)Nc3cccc(Cl)c3)cc2c1 | 0.48%
56 | CN(CCc1ccccc1)C(=O)c1cccc(NC(=O)Cc2ccc([N+](=O)[O-])cc2)c1 | -0.06%
57 | C=CCN(C(=O)c1cc(C)cc(C)c1)C1(C(=O)Nc2ccccc2)CCN(C(C)C)CC1 | 5.4%
58 | O=C(NC1CCCC1)C(=O)c1c[nH]c2ccccc12 | -1.15%
59 | COc1ccccc1C(=O)COC(=O)COc1ccc(C#N)cc1 | -0.13%
60 | O=C(NCc1cccnc1)c1ccc(CS(=O)(=O)c2ccc(Br)cc2)o1 | 77.4% (active)
61 | O=C(Cc1ccc([N+](=O)[O-])cc1)Nc1ccc(C(=O)N2CCOCC2)cc1 | 0.42%
62 | CCOc1ccc(N(CC)S(=O)(=O)c2cccc3nsnc23)cc1 | 5.33%
63 | Cc1nn(Cc2ccc(Cl)cc2)c(Cl)c1/C=N/NC(=O)CNc1ccccc1F | 25%
64 | COc1ccc(Nc2cc(Sc3ccc(OC)cc3)ncn2)cc1 | 54% (active)
